Data reported in PubChem BioAssay AID2546 (National Center for Advancing Translational Sciences (NCATS), 2010).
Screen size: about 310,000 compounds; about 11,000 (3.5%) were called active. Not shown: some 8% with an inconclusive outcome. Calls follow the shape of the dose curve; as a rule, active = well fitted inhibition curve with a large enough effect; inconclusive = small, poorly fitted or top-dose-only effect, or effect the other way; inactive = flat fitted curve, though single readings scatter. The full list was thinned out, with actives kept by preference.

Assay: VP16 counterscreen qHTS for inhibitors of ROR gamma transcriptional activity;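 also: Gal4-VP16 expression switched on by copper sulfate through the metallothionein promoter; nearly all actives have a fitted effect of over 50% in size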
Details: Drosophila S2 Gal4-VP16 UAS-luciferase, luminescence, 20 h; series mostly up to 53.6 µM; activity, negative = inhibition: at the top concentration
% is scaled to controls: 0 for no effect and ±100 for the full control effect; potency is read from the fitted curve at half-maximal effect.

Structure (SMILES)	activity, negative = inhibition	Potency
COc1cccc(CNS(=O)(=O)c2ccc3c(c2)CC(C)N3C(C)=O)c1 (stereo not given)	-3.21% (inactive)	–
COc1cc(/C=N/Nc2nc3ccccc3s2)ccc1O	-5.9% (inactive)	–
Cc1cnc(NC(=O)c2ccccn2)s1	–	4.47 µM (active)
COc1ccc(CN2CC(C(=O)NC3CCCCC3)CC2=O)cc1 (stereo not given)	-2.51% (inactive)	–
Cn1c(CNC(=O)c2ccccc2F)nnc1SCc1ccc(F)cc1	-1.58% (inactive)	–
CN(C)/C=C1/C(=O)Nc2ccccc21	16.7% (inactive)	–
COc1cccc(C(=O)N/N=C(\C)c2cccc(NC(=O)c3ccc(F)cc3)c2)c1OC	-3.24% (inactive)	–
Cc1ccccc1OCC(=O)Nc1ccc(S(=O)(=O)N2CCOCC2)cc1	9.7% (inactive)	–
O=C1/C(=C\c2ccsc2)NC(=S)N1c1ccccc1	–	22.4 µM (active)
O=S(=O)(c1ccc(Cl)cc1)c1nc(-c2ccco2)oc1N1CCCCC1	-7.28% (inactive)	–
CC(NC(=S)Nc1ccc(OC(F)F)cc1)c1ccc(F)cc1 (stereo not given)	–	12.6 µM (active)
CCOc1ccc(N(CC(=O)NCCc2ccc(F)cc2)S(=O)(=O)c2ccccc2)cc1	-5.48% (inactive)	–
COc1cccc(/C=N/NC(=O)c2[nH]nc3c2CCc2ccccc2-3)c1O	–	0.794 µM (active)
Cc1ccc(/C=N/NC(=S)Nc2cccc(S(=O)(=O)N(C)C)c2)o1	–	15.8 µM (active)
O=C(CCCc1ccccc1)NCc1ccccc1	-5.36% (inactive)	–
Cc1ccc(NC(=O)CSCC(=O)NC2CCCCC2)cc1	-17% (inactive)	–
O=C(Nc1ccc(N2CCOCC2)c(Cl)c1)c1ccc(S(=O)(=O)N2CCOCC2)cc1	-8.97% (inactive)	–
CC(=O)c1cccc(OCc2cc(C(=O)NC(C)Cc3cccnc3)no2)c1 (stereo not given)	16% (inactive)	–
O=C(CSc1nc2nccnc2c(=O)n1Cc1cccs1)Nc1ccccc1F	8.14% (inactive)	–
O=C(Nc1cccc(-c2nc3ccccc3[nH]2)c1)c1ccc(C(=O)Nc2cccc(-c3nc4ccccc4[nH]3)c2)cc1	–	2.82 µM (active)
S=c1[nH]nc(-c2cc(-c3ccsc3)n[nH]2)n1-c1ccccc1	-4.8% (inactive)	–
O=C(NCCc1c[nH]c2ccccc12)c1cccc(Br)c1	2.54% (inactive)	–
CC(=O)Nc1nc2ccccc2n1Cc1ccc(C)cc1	–	2.51 µM (active)
COc1ccc(-n2c(C)csc2=S)cc1	2.5% (inactive)	–

Structure (SMILES)	activity, negative = inhibition	Potency
CCOC(=O)c1c(S(=O)(=O)NCC(=O)Nc2ccc(C)cc2)c(C)n(C)c1C	0.589% (inactive)	–
CCCCN1CCNC1=S	-7.57% (inactive)	–
Cc1ccc(C(=O)NC23CC4CC(CC(C4)C2)C3)c(Cl)c1	23.1% (inactive)	–
CCCC1CCC(=NNC(=S)NCCc2ccccc2)CC1 (stereo not given)	–	11.2 µM (active)
COc1ccc(NC(=O)c2sc3nc(C)nc(N4CCN(c5ccccn5)CC4)c3c2C)c(OC)c1	-22.9% (inactive)	–
CN(CC1CCCO1)S(=O)(=O)c1ccc(C(=O)Nc2ccc(F)cc2)cc1 (stereo not given)	0% (inactive)	–
O=C(Nc1ccc(N2CCCC2=O)cc1)c1cncc(Br)c1	15.5% (inactive)	–
CCc1cccc(NC(=S)N(CCN(C)C)C2CCN(C(C)C)CC2)c1	3.51% (inactive)	–
CC(C)(C)C1CCC(=NNC(=O)c2cc(-c3ccccc3)n[nH]2)CC1 (stereo not given)	–	20 µM (active)
COc1cccc(NC(=O)CN(C)C(=O)Cc2ccc(Cl)cc2Cl)c1	12.1% (inactive)	–
CCn1c2ccccc2c2cc(NC(=S)N3CCOCC3)ccc21	–	22.4 µM (active)
CCN1CCN(C(c2cccnc2)c2cc(Cl)c3cccnc3c2O)CC1 (stereo not given)	–	5.01 µM (active)
Cc1cc(C)cc(NC(=S)NCCc2c[nH]c3ccccc23)c1	–	12.6 µM (active)
CC1CN(C(=S)Nc2ccccc2F)CC(C)O1 (stereo not given)	0.303% (inactive)	–
CC1CCN(S(=O)(=O)c2ccc(NC(=O)C3CC(=O)N(c4ccccc4)C3)cc2)CC1 (stereo not given)	-1.06% (inactive)	–
COc1ccc(-n2nc(C(=O)NCC(=O)N3CCCCCC3)c3ccccc3c2=O)cc1Cl	1.85% (inactive)	–
O=C(Nc1ccc(S(=O)(=O)Nc2ncccn2)cc1)C12CC3CC(CC(C3)C1)C2	6.85% (inactive)	–
CCOc1ccc(-c2n[nH]c(C)c2-c2ccccn2)c(O)c1	-5.31% (inactive)	–
CCOc1ccc(CN(C)C(=O)c2ccc(=O)[nH]c2)cc1	8.5% (inactive)	–
O=C(COc1ccc(Cl)cc1)NCCS(=O)(=O)N1CCN(c2ccc(F)cc2)CC1	-4.16% (inactive)	–
CCOc1ccc(-c2noc(CCC(=O)NC3CCCC3)n2)cc1OC	6.06% (inactive)	–
CCC(=O)N1c2ccc(S(=O)(=O)NCc3ccco3)cc2CC1C (stereo not given)	-10.7% (inactive)	–
CCCCNC(=O)CCn1c(=S)[nH]c2cc3c(cc2c1=O)OCO3	-11.1% (inactive)	–
COCCCNC(=S)NNC(=O)C(O)(c1ccccc1)c1ccccc1	5.88% (inactive)	–

Structure (SMILES)	activity, negative = inhibition	Potency
CN(Cc1nc2ccccc2c(=O)[nH]1)Cc1cc(=O)oc2ccc3ccccc3c12	-10.9% (inactive)	–
COc1cccc(CNc2ncc(-c3ccccc3)n2C)c1	-9.84% (inactive)	–
Cc1ccc(-n2nc3cc(Cl)c(NC(=O)c4ccco4)cc3n2)cc1	1.07% (inactive)	–
CCOc1cc(NC(=O)c2ccccc2C(=O)O)c(OCC)cc1NC(=O)c1ccccc1F	-4.4% (inactive)	–
Clc1ccccc1-c1cc(NCCN2CCOCC2)ncn1	-0.277% (inactive)	–
CCOC(=O)c1c(NC(=S)NC)sc2c1CCCC2	–	1.41 µM (active)
Cc1cccc(C(=O)N2CCCC(Nc3ccc(C(C)C)cc3)C2)n1 (stereo not given)	-6.89% (inactive)	–
COc1cc(C(C(=O)NC2CCCC2)N(Cc2ccccc2)C(=O)c2snc(C(N)=O)c2N)ccc1O (stereo not given)	-16.6% (inactive)	–
CCC1(C)Cc2c(sc3nc(SC)[nH]c(=O)c23)CO1 (stereo not given)	-14% (inactive)	–
COc1cccc(-c2nnc(NC(=O)c3ccc(S(=O)(=O)N(CC(C)C)CC(C)C)cc3)o2)c1	–	0.355 µM (active)
CC(=O)N(CCCN(C)C)c1nc2ccc(C)cc2s1	-1.15% (inactive)	–
COc1ccccc1C1C2=C(COC2=O)Nc2cc3c(cc21)OCO3 (stereo not given)	2.3% (inactive)	–
CC(=O)Cc1nsc(NC(=O)c2ccc(COc3ccc(C)cc3)o2)n1	-3.91% (inactive)	–
O=C(NCc1ccc2c(c1)OCO2)c1cc(F)c(F)cc1Cl	-6.45% (inactive)	–
NC(=O)c1oc2ccccc2c1NC(=O)Cc1ccccc1	-5.97% (inactive)	–
CC(C)(C)OC(=O)N/N=C/c1cn(-c2ccccc2)nc1-c1cccnc1	-14% (inactive)	–
CCN(CC)CCN(C(=O)c1ccc(S(=O)(=O)N2CCOCC2)cc1)c1nc2cc3c(cc2s1)OCCO3	-4.42% (inactive)	–
C=CCN1C(=O)C(Cc2cccc(Cl)c2)S/C1=N/N=C/c1ccco1 (stereo not given)	-2.5% (inactive)	–
COc1ccc(/C=C2\SC(=O)N(CCC(=O)NCCCn3ccnc3)C2=O)cc1	0.385% (inactive)	–
Cc1ccc(-c2cc(C(=O)N/N=C/C=C/c3ccco3)c3ccccc3n2)cc1C	–	4.47 µM (active)
COc1ccc(CC(=O)NCC(=O)N/N=C/c2cc(Br)ccc2OC)cc1	-1.29% (inactive)	–
COc1cc(/C=N/NC(=O)c2ccc(N3CCCC3=O)cc2)ccc1O	6.95% (inactive)	–
